# Measured values: PubChem BioAssay AID651598 (Sanford-Burnham Center for Chemical Genomics, 2012)
# Several values for one entry are separate records, joined by “and”; a condition that tells them apart may be missing. Equal entries are not always repeated.
# Molecular target: C-X-C chemokine receptor type 6 (Homo sapiens) (UniProt O00574)
# Assay: apelin receptor (APJ) antagonists, SAR follow-up, counter-screen for CXCR6 antagonist project, cell-based, beta-arrestin, DiscoveRx, panel, CHO-K1 (AID 651598)
# Details: CHO-K1 PathHunter beta-arrestin luminescence, antagonist mode; run 5, at 80 µM (top of the series)
# Chain of C-X-C chemokine receptor type 6 (Homo sapiens) (O00574 whole entry, looked up): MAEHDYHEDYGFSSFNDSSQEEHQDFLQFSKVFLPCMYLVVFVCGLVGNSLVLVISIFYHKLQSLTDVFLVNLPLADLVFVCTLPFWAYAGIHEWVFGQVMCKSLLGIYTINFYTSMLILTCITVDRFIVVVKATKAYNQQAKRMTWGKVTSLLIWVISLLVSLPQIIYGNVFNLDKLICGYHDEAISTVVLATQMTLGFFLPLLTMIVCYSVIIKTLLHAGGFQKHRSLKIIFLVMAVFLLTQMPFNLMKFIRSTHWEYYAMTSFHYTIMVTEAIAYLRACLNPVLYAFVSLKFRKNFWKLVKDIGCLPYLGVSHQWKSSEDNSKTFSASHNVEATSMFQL
row,Compound,inhibition
1,COc1cc(C(=O)NC2CCN(CC(=O)Nc3ccccc3)CC2)cc(OC)c1OC,12%
2,COc1cc(C(=O)NC2CC3CCC(C2)N3CC(=O)Nc2ccccc2)cc(OC)c1OC (stereo not drawn),45.3% and 9.45%
3,COc1cc(C(=O)NC2CC3CCCC(C2)N3CC(=O)Nc2ccccc2)cc(OC)c1OC (stereo not drawn),85.4% and 45.2% and 22.2%
